Test results reported in a collection of fitness landscapes (doi:10.1016/j.celrep.2020.107928).
Whole data set: some 81,000 sequences, median “one-hybrid fitness for binding parS DNA” near -0.17, cut for the highest 2% near 0.51. The list comes from a sample in which the highest values are over-represented; it also holds similar and randomly drawn sequences.

B1: Caulobacter ParB omega fusion; a variant is named by its letters at X, in order, B8GW30 (parent)
chain: MESVVVGEPGMSEGRRGLGRGLSALLGEVDAAPAQAPGEQLGGSREAPIEILQRNPDQPRRTFREEDLEDLSNSIREKGVLQPILVRPSPDTAGEYQIVAGERAWRAAQRAGLKTVPIMVRELDDLAVLEIGIIENVQRADLNVLEEALSYKVLMEKFERTQENIAQTIGKSXSHVANXMRLLXLPDEVQSYLVSGELTAXHARAIAAAADPVALAKQIIEGGLSVRETEALARKAPNLSAGKSKGGRPPRVKDTDTQALESDLSSVLGLDVSIDHRGSTGTLTITYATLEQLDDLCNRLTRGI

Variants of: B1
Experiment: one-hybrid fitness for binding parS DNA (scaled: cognate 1, non-cognate 0); higher = stronger binding
Conditions: with parS DNA site
Summary of the method: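 Fitness here means the log change in variant-to-wild-type read ratio between plasmids sequenced before and after selection. That scale was set so cognate equals 1 and non-cognate equals 0. The selection was a bacterial one-hybrid screen of Caulobacter ParB libraries, four specificity codons randomised, in E. coli USO carrying a HIS3 reporter with the site 19 bp from the promoter, grown 48 hours at 37°C on M9-minus-histidine with 0.1 mM IPTG and 5 mM 3-AT.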

Variant	one-hybrid fitness for binding parS DNA
RHHS	0.914
RHHD	≤ 0.2
RHPS	0.475
RHHN	0.391
RHID	≤ 0.2
TIDD	≤ 0.2
PRIM	≤ 0.2
TPSD	≤ 0.2
ANRF	≤ 0.2
TMCR	≤ 0.2
DPAI	≤ 0.2
RHLS	0.978
RHWS	0.925
RHLD	≤ 0.2
RHWP	≤ 0.2
RHLH	0.229
RHWN	0.305
TAQE	≤ 0.2
RTCV	≤ 0.2
LSSK	≤ 0.2
YMSG	≤ 0.2
SLTS	≤ 0.2
RSQH	0.296
RSQG	0.995
RDQG	≤ 0.2
RSQP	≤ 0.2
RMQG	1.01

Variant	one-hybrid fitness for binding parS DNA
RLQN	0.471
RMQQ	≤ 0.2
RPQG	≤ 0.2
RLQD	≤ 0.2
RMQR	0.223
RCQG	1.02
RLQG	1.01
FGAV	≤ 0.2
AVLG	≤ 0.2
GATL	≤ 0.2
VSCH	≤ 0.2
FRAR	≤ 0.2
KNVC	≤ 0.2
PTQM	≤ 0.2
HSEM	≤ 0.2
RTQF	0.213
RFQG	0.965
RTQG	1
RIQR	≤ 0.2
RIQG	0.999
DFQG	≤ 0.2
RTQR	≤ 0.2
NFQG	≤ 0.2
RIQF	0.272
NSFG	≤ 0.2
LQRT	≤ 0.2
MPTI	≤ 0.2

Variant	one-hybrid fitness for binding parS DNA
ANTA	≤ 0.2
ARCH	≤ 0.2
HTWT	≤ 0.2
RPAT	≤ 0.2
RSAR	≤ 0.2
RSAT	0.869
RDAT	≤ 0.2
REAT	≤ 0.2
RCAT	0.921
LAGT	≤ 0.2
HRLD	≤ 0.2
HMAN	≤ 0.2
WKAR	≤ 0.2
SDCR	≤ 0.2
RVTS	0.972
RVTF	0.202
RVTP	≤ 0.2
RVTY	0.459
RVTT	0.949
RVTM	0.299
RVTG	0.992
RVTD	≤ 0.2
RVTN	0.432
RVTH	0.22
RVTK	≤ 0.2
RVTC	0.982
